Most compounds without a hit are left out; they make up all but 9.3% or so of the library.
ELG1 repair inh: blocks ELG1-dependent DNA repair in HEK293T cells; Potency, µM (series often up to 46.1 µM), for the others: at the highest dose activity change, negative = inhibition, usual class: inhibitors; 330,000 tested, 2.3% active; HEK293T ELG1-luciferase reporter, luminescence, 16 h; DNA damage induced by 5-fluorouridine; also: % is scaled to controls: 0 for no effect and ±100 for the full control effect; nearly all actives have a fitted effect of over 55% in size
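Overnight (16 hr) co-exposure of 2,000 cells/well to 5-fluorouridine and compound at 37 °C preceded detection. Luciferase was quantified via ONE-Glo luminescence; loss of signal denotes inhibition.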
SMN2 splice enh: SMN2 splice variant enhancement; HEK293 SMN2-luciferase splicing reporter, luminescence, 30-36 h; Potency, µM (top dose mostly 46.1 µM), for inactives: at the highest dose activity change, positive = activation, actives largely listed as activators; 210,000 tested, 2.8% active; also: % of control where 0% means no effect; nearly all actives have a fitted effect of over 55% in size
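HEK293 cells carry an SMN2 minigene-luciferase reporter in which exon 7 inclusion puts luciferase in frame. Cells were seeded at 2000 cells/well, attached for 10-12 hours, then exposed to compounds for 30-36 hours at 37C before ONE-Glo luminescence.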
Rab9 promoter act: Rab9 promoter activation; Huh7 Rab9 promoter-luciferase reporter, luminescence, 24 h; Potency, µM (doses to about 9.22 µM), for the others: at the top dose activation, negative = inhibition, usual class: activators; 320,000 tested, 2.8% active; AID 485297; also: % of control where 0% means no effect; nearly all actives have a fitted effect of over 60% in size
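Rab9 promoter-driven luciferase in stably transfected Huh7 cells; 1500 cells/well rested 2 h, exposed to compound in DMSO for 24 h at 37 °C, 5% CO2. Luminescence read 10 min after adding luciferase reagent at ambient temperature.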
ELG1 genotoxic: induces genotoxicity in HEK293T cells with luciferase-tagged ELG1; HEK293T ELG1-luciferase reporter, luminescence, 16 h; 330,000 tested, 1.3% active; Potency, µM (highest dose often 46 µM), for inactives: at the highest dose activity change, positive = activation, hits mostly activators; AID 504466; also: % of control where 0% means no effect; nearly all actives have a fitted effect of over 60% in size
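After overnight (16 hr) compound treatment at 37 °C, ELG1-luciferase HEK293T cells were lysed with ONE-Glo; luminescence quantified 30 min later at room temperature.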
NPC1 prom act: NPC1 promoter activation. Huh7 NPC1 promoter luciferase reporter, 24 h. Potency, µM (top dose mostly 9.22 µM), for inactives: at the top dose activation, most hits filed as activators. 320,000 tested, 2.4% active; also: % of control where 0% means no effect; nearly all actives have a fitted effect of over 60% in size
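Luminescence from an NPC1 promoter-driven luciferase reporter in stably transfected Huh7 cells was measured after 24 h compound treatment at 37 °C, followed by 10 min ambient incubation with luciferase detection reagent.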
FLuc counter: counter-screen for miR-21 project: firefly luciferase inhibitors or activators | P08659 | purified FLuc, Km substrates, luminescence inhibition | Potency, µM (doses to about 57.5 µM), for inactives: at the top dose activity change, negative = inhibition, most hits filed as inhibitors | 360,000 tested, 6.9% active | AID 588342;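 also: plate controls were vehicle for no effect and reference inhibitor for full effect; nearly all actives have a fitted effect of over 55% in size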
Target sequence (P08659 whole entry, looked up): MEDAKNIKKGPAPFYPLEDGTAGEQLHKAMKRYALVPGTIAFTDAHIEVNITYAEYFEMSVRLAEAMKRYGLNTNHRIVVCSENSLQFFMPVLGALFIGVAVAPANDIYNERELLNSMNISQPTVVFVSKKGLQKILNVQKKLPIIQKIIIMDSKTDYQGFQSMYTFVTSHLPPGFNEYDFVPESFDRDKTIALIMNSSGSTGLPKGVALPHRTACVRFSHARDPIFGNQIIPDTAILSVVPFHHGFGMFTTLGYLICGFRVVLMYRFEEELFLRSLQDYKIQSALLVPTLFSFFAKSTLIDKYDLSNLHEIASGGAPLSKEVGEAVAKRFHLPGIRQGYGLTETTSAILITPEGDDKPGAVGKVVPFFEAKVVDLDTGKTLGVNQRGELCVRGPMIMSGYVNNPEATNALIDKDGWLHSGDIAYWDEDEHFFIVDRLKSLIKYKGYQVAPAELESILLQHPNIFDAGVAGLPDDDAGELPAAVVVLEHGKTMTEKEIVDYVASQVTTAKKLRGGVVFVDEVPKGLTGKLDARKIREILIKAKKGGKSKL
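Purified P. pyralis luciferase (10nM final) with 10uM D-luciferin and 10uM ATP (Km levels) in 50mM Tris acetate pH 7.5, 10mM Mg acetate, 0.01% Tween-20, 0.05% BSA; qHTS 6-point titration, ~60 µM downward; luminescence read.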
* hit, by the source's call; [ ] = remark or other dose. Calls follow the shape of the dose curve; as a rule, active = well fitted curve in the direction sought with a large enough effect; inconclusive = small, poorly fitted or top-dose-only effect, or another doubt; inactive = no such curve, though single readings can be large; an effect the other way counts as inactive or inconclusive. Potency is read from the fitted curve at half-maximal effect.

`CCOc1ccc(NC(=O)Nc2ccc3nccnc3c2)cc1` gave ELG1 repair inh inconclusive, SMN2 splice enh -22%, Rab9 promoter act 5%, ELG1 genotoxic -12%, NPC1 prom act 0% and FLuc counter 19µM*.
Screening CC(C)c1ccc(-n2nc3ccc(N)cc3n2)cc1 returned ELG1 repair inh inconclusive, Rab9 promoter act 0.45µM*, ELG1 genotoxic inconclusive, NPC1 prom act 0.89µM* and FLuc counter 0.15µM*.
For Cc1ccc(C(=O)Nc2ncc3c(Cl)cccc3n2)cc1 the results were ELG1 repair inh inconclusive, SMN2 splice enh 0.032µM*, Rab9 promoter act 0.16µM*, ELG1 genotoxic inconclusive, NPC1 prom act inconclusive and FLuc counter 0.27µM*.
COC(=O)CCn1c(C)cc(C(=O)COc2ccccc2C(N)=O)c1C was read as ELG1 repair inh -12%, SMN2 splice enh -32%, Rab9 promoter act -13%, ELG1 genotoxic -16%, NPC1 prom act -20% and FLuc counter inconclusive.
O=C1/C(=C\c2ccc([N+](=O)[O-])cc2)CCc2ccccc21 was read as ELG1 repair inh inconclusive, SMN2 splice enh inconclusive, Rab9 promoter act 24%, ELG1 genotoxic 7.3µM*, NPC1 prom act 21% and FLuc counter 0.095µM*.
c1ccc(-c2nnc(SCc3nc4ccccc4[nH]3)n2Cc2ccco2)cc1 was read as ELG1 repair inh 21µM*, SMN2 splice enh -14%, Rab9 promoter act 6%, ELG1 genotoxic -1%, NPC1 prom act -2% and FLuc counter -3%.
`CCN(CC(=O)Nc1c(F)cccc1F)C(=O)/C=C/c1ccc(OCC#N)c(OC)c1` gave ELG1 repair inh 1%, Rab9 promoter act -6%, ELG1 genotoxic 1%, NPC1 prom act 0% and FLuc counter 6%.
Screening CCc1cc(Br)ccc1N1C(=O)C2CC=CCC2C1=O (centres undefined) returned ELG1 repair inh inconclusive, SMN2 splice enh -38%, Rab9 promoter act -3%, ELG1 genotoxic -3%, NPC1 prom act -4% and FLuc counter -19%.
Cn1cccc1CNC(=O)Nc1ccccc1 was read as ELG1 repair inh inconclusive, SMN2 splice enh inconclusive, Rab9 promoter act inconclusive, ELG1 genotoxic inconclusive, NPC1 prom act 28% and FLuc counter 19µM*.
Screening CC(=O)Nc1ccc(NC(=O)CCn2nnc3ccccc32)cc1 returned ELG1 repair inh inconclusive, Rab9 promoter act 2%, ELG1 genotoxic 1%, NPC1 prom act -6% and FLuc counter -3%.
Cc1ccccc1Nc1nnc(SCC(=O)NCc2ccco2)s1 was read as ELG1 repair inh -18%, SMN2 splice enh 6%, Rab9 promoter act 4%, ELG1 genotoxic 0%, NPC1 prom act 1% and FLuc counter 3%.
`Cc1cccc2c1cnn2C(=O)Nc1cc(F)ccc1F` gave ELG1 repair inh inconclusive, Rab9 promoter act 0.28µM*, ELG1 genotoxic inconclusive, NPC1 prom act inconclusive and FLuc counter 0.67µM*.
`COc1ccc(/C=N/NC(=O)c2ccc(C)nc2)cc1O` gave ELG1 repair inh -8%, Rab9 promoter act -2%, ELG1 genotoxic -2%, NPC1 prom act 7% and FLuc counter -18%.
O=C(N/N=C/c1cccc(O)c1)c1ccc(COc2cccc3cccnc23)cc1 was read as ELG1 repair inh 19%, SMN2 splice enh 12%, Rab9 promoter act 2%, ELG1 genotoxic 15%, NPC1 prom act -14% and FLuc counter 17µM*.
For Cc1ccc(/C=N\Nc2cn[nH]c(=O)c2Cl)cc1 the results were ELG1 repair inh inconclusive, SMN2 splice enh 18%, Rab9 promoter act inconclusive, ELG1 genotoxic 21µM*, NPC1 prom act 29% and FLuc counter 24µM*.
Screening Cc1ccc(NC(=O)c2ccc(NS(=O)(=O)c3cccc4cccnc34)cc2)cc1 returned ELG1 repair inh -9%, Rab9 promoter act -3%[1.84 µM], ELG1 genotoxic -2%, NPC1 prom act -4% and FLuc counter 17µM*.
For COc1cccc(NC(=O)c2cc3cccc(OC)c3o/c2=N\O)c1 the results were ELG1 repair inh inconclusive, Rab9 promoter act 0.71µM*, ELG1 genotoxic inconclusive, NPC1 prom act 2.8µM* and FLuc counter 0.54µM*.
For Cc1ccc2c(c1)N(C(=O)CCC(=O)NCCCN1CCC(Cc3ccccc3)CC1)CCO2 the results were ELG1 repair inh -18%, Rab9 promoter act 5%, ELG1 genotoxic -3%, NPC1 prom act -4% and FLuc counter 2%.
For Cc1ccc(NC(=O)c2ccc(COc3ccc4c(c3)CCC4)cc2)c(C)c1 the results were ELG1 repair inh inconclusive, SMN2 splice enh 14%, Rab9 promoter act 3%, ELG1 genotoxic 12%, NPC1 prom act 1% and FLuc counter 4%.
CSCC[C@H](NC(=O)C1CCN(S(=O)(=O)c2ccc(C)cc2C)CC1)c1nc2ccccc2[nH]1 was read as ELG1 repair inh inconclusive and ELG1 genotoxic -5%.
For COc1ccc(COC(=O)c2ccc(C)c(S(=O)(=O)N3CCOCC3)c2)cc1F the results were ELG1 repair inh 18µM*, Rab9 promoter act 4%, ELG1 genotoxic -7%, NPC1 prom act -3% and FLuc counter -11%.
Cc1nn(-c2ccccc2)c(N2CCCC2)c1/C=N/O was read as ELG1 repair inh -21%, SMN2 splice enh 7%, Rab9 promoter act -3%, ELG1 genotoxic -9%, NPC1 prom act 0% and FLuc counter 3%.
Screening CCCCNC(=S)N1CCN(c2ccccc2Cl)CC1 returned ELG1 repair inh -15%, SMN2 splice enh -9%, Rab9 promoter act -2%, ELG1 genotoxic -4%, NPC1 prom act -4% and FLuc counter -8%.
`O=C(OCC(=O)N1CCN(C(=O)c2ccco2)CC1)c1cc(-c2ccccc2)nc2ccccc12` gave ELG1 repair inh 15µM*, SMN2 splice enh 1%, Rab9 promoter act 8%, ELG1 genotoxic -12%, NPC1 prom act -2% and FLuc counter 15µM*.
CC(=O)Nc1ccc(/C=C/c2nc3ccccc3o2)cc1 was read as ELG1 repair inh inconclusive, Rab9 promoter act 0.45µM*, ELG1 genotoxic inconclusive, NPC1 prom act 2.2µM* and FLuc counter 4.8µM*.
`CCN(CC(=O)Nc1c(F)cccc1F)C(=O)/C=C/c1ccc(C)cc1` gave ELG1 repair inh inconclusive, Rab9 promoter act inconclusive, ELG1 genotoxic inconclusive, NPC1 prom act inconclusive and FLuc counter 19µM*.
Screening CCCn1ncc2c(Nc3ccc(C)c(C)c3)ncnc21 returned ELG1 repair inh inconclusive, Rab9 promoter act inconclusive, ELG1 genotoxic inconclusive, NPC1 prom act 3.5µM* and FLuc counter 24µM*.
For CCCCOC(=O)Nc1nnc(CC)s1 the results were ELG1 repair inh inconclusive, SMN2 splice enh 14%, Rab9 promoter act inconclusive, ELG1 genotoxic 15µM*, NPC1 prom act 16% and FLuc counter inconclusive.
For COc1ccccc1NC(=S)N/N=C/c1ccc(O)cc1 the results were ELG1 repair inh inconclusive, SMN2 splice enh 11µM*, Rab9 promoter act inconclusive, ELG1 genotoxic inconclusive, NPC1 prom act inconclusive and FLuc counter inconclusive.

From PubChem
